# KCNQ2 pot – potentiators of rat KCNQ2 potassium channel. AID 2239. O88943. 310,000 compounds, 0.54% hits. B-score at 10 µM. CHO-K1 KCNQ2, FluxOR thallium flux fluorescence; active compounds read high;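 active = fluorescence ratio B-score at least 3 SD of library B-scores, with initial fluorescence B-score within 3 of them, cut at about 5.3 in these data; same plate scores as AID 2156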;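 note: B-score of peak minus minimum over baseline fluorescence ratio after K+ and Tl+ stimulus; positive B-score means potentiation of KCNQ2 with more thallium influx and brighter signal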
# Target sequence (O88943 whole entry, looked up): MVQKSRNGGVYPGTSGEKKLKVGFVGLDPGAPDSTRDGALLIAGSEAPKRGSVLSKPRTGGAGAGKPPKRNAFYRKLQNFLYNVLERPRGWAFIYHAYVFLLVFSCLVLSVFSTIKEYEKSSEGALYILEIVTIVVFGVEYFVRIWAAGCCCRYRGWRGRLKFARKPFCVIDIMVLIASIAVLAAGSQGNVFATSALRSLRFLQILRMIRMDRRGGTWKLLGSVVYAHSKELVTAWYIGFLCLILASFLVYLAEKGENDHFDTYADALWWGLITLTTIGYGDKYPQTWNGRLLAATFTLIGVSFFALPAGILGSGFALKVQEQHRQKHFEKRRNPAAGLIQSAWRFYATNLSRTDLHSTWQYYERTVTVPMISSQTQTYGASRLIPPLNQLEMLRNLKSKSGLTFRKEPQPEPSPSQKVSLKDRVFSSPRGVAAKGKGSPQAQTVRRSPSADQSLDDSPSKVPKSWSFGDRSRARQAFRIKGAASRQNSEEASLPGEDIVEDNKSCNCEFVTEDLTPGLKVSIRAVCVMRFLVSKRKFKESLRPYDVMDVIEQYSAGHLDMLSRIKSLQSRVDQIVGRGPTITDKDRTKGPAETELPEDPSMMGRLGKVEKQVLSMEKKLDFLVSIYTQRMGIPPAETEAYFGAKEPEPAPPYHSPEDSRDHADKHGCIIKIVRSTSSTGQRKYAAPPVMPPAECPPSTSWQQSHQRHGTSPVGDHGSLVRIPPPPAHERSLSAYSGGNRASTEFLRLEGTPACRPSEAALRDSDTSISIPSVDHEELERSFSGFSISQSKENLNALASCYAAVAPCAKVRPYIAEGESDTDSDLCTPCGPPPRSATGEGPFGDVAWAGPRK
# KCNQ2 inh – blocks the rat KCNQ2 potassium channel; AID 2156; B-score at 10 µM; CHO-K1 KCNQ2, FluxOR thallium flux, 20 min; active compounds read low; 310,000 compounds, 1.1% hits; O88943;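 active = fluorescence ratio B-score at most minus 3 library SDs, with starting brightness B-score within 2 library SDs, cut at about -5.5 in these data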
# * marks the source's active call; other numbers are inactive results; i = inactive; . = not tested or not shown. Sampled rows, rich in hits. Any-hit rate of the full collection: about 1.6%.
SMILES,KCNQ2 pot,KCNQ2 inh
O=C(NC(=S)N1CCN(Cc2ccc3c(c2)OCO3)CC1)c1cccc(Br)c1,9.47*,i
O=C(NCCc1ccccc1)c1cc(=O)[nH]c2ccccc12,0.01,i
CC(C)(C)n1nnnc1C(c1cccnc1)N(Cc1ccccc1)Cc1ccco1 (stereo not drawn),.,i
COC(=O)/C=C1/SC(=NC(=O)c2ccc(F)cc2)NC1=O,1.25,i
Cc1ccc(NC(=O)NC(=O)c2cnccc2C(F)(F)F)c(C)c1,0.34,i
Cc1ccc2cc(C#N)c(NCCNC(=S)NCCCN(C)C)nc2c1C,.,i
COc1ccc(Nc2cc(C(=O)N3CCc4ccccc4C3)c3ccccc3n2)c(OC)c1,-7.96,-7.96*
CC(C)(C)NC(=O)c1ccc2c(c1)N(CC(=O)N1CCCCC1)C(=O)C(C)(C)O2,0.93,i
Cc1cccc(C(=O)NNC(=S)NC(=O)c2ccccc2)c1,0.69,i
CCOc1ccccc1C(=O)NC(C(=O)NCc1ccccc1OC)C(C)C (stereo not drawn),-6.23,-6.23*
COc1ccc(C(=O)C2CCCN(C(=O)C3=CCCC3)C2)c(C)c1 (stereo not drawn),.,i
Cc1nn(C)c(Oc2cccc(Cl)c2)c1C(=O)Nc1ccc(F)cc1,.,i
Cc1ccc2nc(-c3ccccc3)cc(C(=O)NCC(c3ccco3)N(C)C)c2c1 (stereo not drawn),-5.8,-5.8*
NCCNc1ccc(C(=O)N2c3ccccc3Sc3ccccc32)cc1[N+](=O)[O-],-8.07,-8.07*
COc1ccc(-c2cc(=O)c3cc(OC)ccc3o2)cc1,0.36,i
Cc1ccc(C(=O)CSC2=C(C#N)C(c3ccco3)C3=C(CC(C)(C)CC3=O)N2)cc1 (stereo not drawn),0.27,i
O=C(Nc1cccc(Cl)c1)N(CCN1CCOCC1)Cc1cccc(Cl)c1,-7.33,-7.33*
COc1ccc(C(=O)NN/C(C)=C/C(=O)C(F)(F)C(F)(F)C(F)(F)F)cc1,10*,i
CC(=O)C1=C(C)Nc2ncnn2C1c1ccc(Br)cc1 (stereo not drawn),0.4,i
CN(C)CCN1C(=O)c2oc3ccccc3c(=O)c2C1c1cccc(Br)c1 (stereo not drawn),.,i
O=C(Nc1cccc(S(=O)(=O)N2CCCCCC2)c1)C1CCC1,0.87,i
S=C(Nc1ccc(Nc2ccccc2)cc1)Nc1ccccn1,0.09,i
O=C(N/C(=C\c1ccc(Br)cc1)C(=O)N1CCOCC1)c1ccc([N+](=O)[O-])cc1,-5.94,-5.94*
CNC(=O)c1cc(C(=O)c2ccc(Cl)cc2)c(Br)[nH]1,.,i
Cc1ccc(C(C)C)cc1OCCn1cncn1,0.57,i
SMILES,KCNQ2 pot,KCNQ2 inh
COc1ccc(/C=N/Nc2nc(N3CCCC3)nc(N3CCCC3)n2)cc1,.,i
Cc1ccc(Cl)cc1N1CCN(S(=O)(=O)c2c(C)[nH]c(C)c2C(=O)N2CCCCC2)CC1,-7.23,-7.23*
COc1cc(OC)cc(C(=O)N[C@H](C(=O)OCc2cc(=O)oc3cc(C)ccc23)C(C)C)c1,-7.68,-7.68*
COc1ccccc1NS(=O)(=O)c1cc(C(=O)NCc2ccco2)ccc1C,.,i
CC(C)=CCc1c(O)cc2c(c1O)C(=O)CC(c1ccccc1)O2 (stereo not drawn),1.04,i
Cc1cc(C)n2nc(CC(=O)NCc3ccccc3Cl)nc2n1,.,i
COc1ccc(-n2nc(C(=O)NCC(=O)N3CCN(c4ccccn4)CC3)c3ccccc3c2=O)cc1OC,.,i
CCN1CCN(c2c(/C=C3\SC(=S)N(Cc4ccco4)C3=O)c(C)c(C#N)c(=O)n2C)CC1,-7.74,-7.74*
COc1ccccc1CNC(=O)C1CCCN(S(=O)(=O)c2ccc3c(c2)CC(C)N3C(C)=O)C1 (stereo not drawn),-6.92,-6.92*
CC(C)=N/N=C1/NC(=O)C(CC(=O)Nc2cc(Cl)ccc2C)S1 (stereo not drawn),5.75*,i
COc1ccccc1CCC(=O)N(C)CC(=O)Nc1ccc(Cl)c(C(F)(F)F)c1,.,i
COc1ccc(/C(C)=N/Nc2ccc(C(=O)O)cc2)c(OC)c1,.,i
Cc1ccc(-c2nn(-c3ccccc3)cc2NC(=O)c2ccccc2)cc1,-5.71,-5.71*
COc1ccc(CC2(C)OC(c3ccc([N+](=O)[O-])cc3)=NN2C(C)=O)cc1 (stereo not drawn),-6.22,-6.22*
O=C(NCCc1ccccc1)C1CCC(CNS(=O)(=O)c2cccc3cccnc23)CC1 (stereo not drawn),.,i
COc1ccc(-c2cc3nc(-c4ccccc4)cc(N4CCC5(CC4)OCCO5)n3n2)cc1,-6.5,-6.5*
CCOc1ccc(S(=O)(=O)N(CC(=O)NCc2cccnc2)c2ccc(F)cc2)cc1,.,i
CCOC(=O)c1c(C=O)c(C)n(Cc2ccccc2Cl)c1C,-5.82,-5.82*
CN1/C(=C\C=O)C(C)(C)c2ccccc21,1.51,i
Cc1ccc(C(C)C)c(OC(=O)/C=C/c2ccccc2)c1,.,i

# Compound activity (PubChem)
